The list is not random: actives were taken first. Their share in the collection is about 32%.
PostGolgi ctrl: growth of the yeast control strain, post-Golgi counter-screen; inhibition, % at 10 µM; efflux-deficient yeast background strain, growth absorbance A615, 16 h; hit rate 5% among 98,000
CYP2C19 inhib: blocks human cytochrome P450 2C19. AID 778. CYP2C19 Supersomes, luciferin-H EGE luminescence, 30 min. P33261. hit rate 21% among 96,000. inhibition, % at 5 µM;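 active = CYP2C19 inhibition above a set limit at 5 µM in the primary screen, cut at about 50% in these data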;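 note: plate controls were negative control wells for no effect and 2.5 mM tranylcypromine positive control for full effect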
Target sequence (P33261 whole entry, looked up): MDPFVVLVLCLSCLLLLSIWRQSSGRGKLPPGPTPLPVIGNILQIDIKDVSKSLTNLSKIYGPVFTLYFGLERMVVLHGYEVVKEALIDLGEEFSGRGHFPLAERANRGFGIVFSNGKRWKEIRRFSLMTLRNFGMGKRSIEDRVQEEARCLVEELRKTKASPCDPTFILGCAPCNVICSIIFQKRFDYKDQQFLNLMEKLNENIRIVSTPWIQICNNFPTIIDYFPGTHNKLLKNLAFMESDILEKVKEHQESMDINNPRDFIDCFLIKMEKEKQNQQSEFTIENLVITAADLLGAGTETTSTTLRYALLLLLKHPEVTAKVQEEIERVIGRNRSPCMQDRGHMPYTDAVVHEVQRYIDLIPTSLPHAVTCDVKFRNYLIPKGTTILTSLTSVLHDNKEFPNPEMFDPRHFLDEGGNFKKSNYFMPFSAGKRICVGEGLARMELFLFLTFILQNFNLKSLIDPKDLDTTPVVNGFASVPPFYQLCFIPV
CYP2C9 inh: human CYP2C9 inhibition | P11712 | CYP2C9 Supersomes, luciferin-H conversion, luminescence | inhibition, % at 5 µM | hit rate 20% among 96,000 | AID 777;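 active = blocking of liver enzyme CYP2C9 beyond about 50% at 5 µM, limit read from the data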
PostGolgi yeast: growth inhibition of a yeast mutant, post-Golgi transport screen | post-Golgi transport phenotypic cell assay | inhibition, % at 10 µM | hit rate 0.9% among 98,000 | AID 739;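 note: yeast cells grown in 1536-well plates; yeast grown about 18 h at 30C before absorbance read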
CYP2C9 act: increases human cytochrome P450 2C9 activity; P11712; recombinant CYP2C9, luciferin-H conversion, luminescence; active compounds read high; factor 1 = untreated enzyme, 0 = blocked; activation factor at 5 µM; hit rate 1.4% among 96,000; AID 1024;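 active = activation factor of 2 or more for CYP2C9 at a 5 µM dose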;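 note: 0 = sulfaphenazole-blocked wells and 1 = vehicle-only wells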
CYP2C19 act: activators of human cytochrome P450 2C19; P33261; recombinant CYP2C19, luciferin-H EGE luminescence; active compounds read high; 0 = fully inhibited enzyme, 1 = untreated enzyme; activation factor at 5 µM; 96,000 tested, under 10 active; AID 1025;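 active = activation factor of at least 2 at 5 µM in the primary screen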;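 note: 0 = wells with 2.5 mM tranylcypromine and 1 = vehicle-only wells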
The depositor's hits bear a star. Cut-off read from the data, not from the text of the source, unless noted: active = inhibition above about 30%; inactive = the rest.

How did O=C(Nc1ccc(S(=O)(=O)N2CCCCC2)cc1)c1ccccc1Cl do in these assays?
PostGolgi ctrl: 18; CYP2C19 inhib: 22; CYP2C9 inh: 33; PostGolgi yeast: -12; CYP2C9 act: 0.7; CYP2C19 act: 0.8

What do the screens show for `Cn1c2ccccc2c2nnc(SC3CCOC3=O)nc21` (stereo not given)?
PostGolgi ctrl: 5; CYP2C19 inhib: -3; CYP2C9 inh: -10; PostGolgi yeast: 19; CYP2C9 act: 1.1; CYP2C19 act: 1

Results for O=C(Cn1cnnn1)Nc1ccccc1Cc1ccccc1 ?
PostGolgi ctrl: 0; PostGolgi yeast: 0

How did COc1cc(N/C(=N/S(=O)(=O)c2ccccc2)c2ccccc2)ncn1 do in these assays?
PostGolgi ctrl: 11; CYP2C19 inhib: -7; CYP2C9 inh: 8; PostGolgi yeast: -4; CYP2C9 act: 0.9; CYP2C19 act: 1.1

How did O=C(CCC1COc2ccccc2O1)Nc1cccnc1 (stereo not given) do in these assays?
PostGolgi ctrl: 12; CYP2C19 inhib: 81*; CYP2C9 inh: 45; PostGolgi yeast: -5; CYP2C9 act: 0.5; CYP2C19 act: 0.2

How did c1ccc(Cn2nnnc2C(c2ccccn2)N2CCOCC2)cc1 (stereo not given) do in these assays?
PostGolgi ctrl: 4; CYP2C19 inhib: 6; CYP2C9 inh: -2; PostGolgi yeast: -2; CYP2C9 act: 1; CYP2C19 act: 0.9

What do the screens show for `O=C(CCCC(=O)N(c1ccc2c(c1)OCCO2)C(C(=O)NC1CCCCC1)c1ccc(F)cc1)Nc1ccccn1` (stereo not given)?
PostGolgi ctrl: 1; CYP2C19 inhib: 52*; CYP2C9 inh: -100; PostGolgi yeast: -7; CYP2C9 act: 2*; CYP2C19 act: 0.5

How did CC(=O)C1=C(C)NC(C)=C(C(C)=O)C1c1cccs1 do in these assays?
PostGolgi ctrl: -9; CYP2C19 inhib: 94*; CYP2C9 inh: 62*; PostGolgi yeast: -4; CYP2C9 act: 0.4; CYP2C19 act: 0.1

What do the screens show for `O=C(CCC1CCCC1)N1CCN(C2CCCC2)CC1`?
PostGolgi ctrl: -5; CYP2C19 inhib: 73*; CYP2C9 inh: 11; PostGolgi yeast: 11; CYP2C9 act: 0.9; CYP2C19 act: 0.3

How did COc1ccc(CCNC(=O)CC2Oc3ccc(Cl)cc3NC2=O)cc1OC (stereo not given) do in these assays?
PostGolgi ctrl: 18; CYP2C19 inhib: 59*; CYP2C9 inh: -51; PostGolgi yeast: -4; CYP2C9 act: 1.5; CYP2C19 act: 0.4

What do the screens show for `Cc1c(N2C(=O)CSC23C(=O)Nc2ccccc23)c(=O)n(-c2ccccc2)n1C` (stereo not given)?
PostGolgi ctrl: 40*; CYP2C19 inhib: 22; CYP2C9 inh: -3; PostGolgi yeast: -7; CYP2C9 act: 1; CYP2C19 act: 0.8

How did Cc1cccc(NC(=O)N2CCCC2C(=O)NCc2cccs2)c1 (stereo not given) do in these assays?
PostGolgi ctrl: 7; CYP2C19 inhib: 45; CYP2C9 inh: 10; PostGolgi yeast: -5; CYP2C9 act: 0.9; CYP2C19 act: 0.5

Results for O=C(CSc1ccccn1)N1CCN(c2ccccc2)CC1 ?
PostGolgi ctrl: 2; CYP2C19 inhib: 99*; CYP2C9 inh: 45; PostGolgi yeast: 5; CYP2C9 act: 0.6; CYP2C19 act: 0

What do the screens show for `CCOC(=O)c1cc(C)n(Cc2ccc(OCC)c(OC)c2)c1C`?
PostGolgi ctrl: 15; CYP2C19 inhib: 15; CYP2C9 inh: 59*; PostGolgi yeast: -3; CYP2C9 act: 0.4; CYP2C19 act: 0.8

What do the screens show for `CN(C)C(=O)c1cc(Cl)ccc1Sc1cc(Cl)ccc1Cl`?
PostGolgi ctrl: 56*; CYP2C19 inhib: 97*; CYP2C9 inh: 84*; PostGolgi yeast: -4; CYP2C9 act: 0.2; CYP2C19 act: 0

Results for N#Cc1c2n(c3c(-c4ccccc4)ncnc13)CCC2 ?
PostGolgi ctrl: 3; CYP2C19 inhib: 6; CYP2C9 inh: -9; PostGolgi yeast: -1; CYP2C9 act: 1.1; CYP2C19 act: 0.9

Results for COc1cc(NC(=O)c2cnn3c(C)cc(C)nc23)c(OC)cc1Cl ?
PostGolgi ctrl: 41*; CYP2C19 inhib: 22; CYP2C9 inh: 11; PostGolgi yeast: 0; CYP2C9 act: 0.9; CYP2C19 act: 0.8

How did CC(=O)Nc1cccc(Oc2nc(C)cc(C)c2C#N)c1 do in these assays?
PostGolgi ctrl: 32*; CYP2C19 inhib: 4; CYP2C9 inh: 4; PostGolgi yeast: -5; CYP2C9 act: 1; CYP2C19 act: 1

What do the screens show for `Nc1c(C(=O)NCc2ccc3c(c2)OCO3)c2nc3ccccc3nc2n1CCCN1CCOCC1`?
PostGolgi ctrl: 15; CYP2C19 inhib: 69*; CYP2C9 inh: 44; PostGolgi yeast: 21; CYP2C9 act: 0.6; CYP2C19 act: 0.3

Results for Nc1nc2ccc([N+](=O)[O-])c(N)c2s1 ?
PostGolgi ctrl: -1; CYP2C19 inhib: -7; CYP2C9 inh: -1; PostGolgi yeast: -20; CYP2C9 act: 1; CYP2C19 act: 1.1

Results for O=c1[nH]c(NCc2ccccc2)nc2c1CCCC2 ?
PostGolgi ctrl: 4; CYP2C19 inhib: 6; CYP2C9 inh: 26; PostGolgi yeast: 2; CYP2C9 act: 0.7; CYP2C19 act: 0.9

What do the screens show for `CCCCn1c(SCC(=O)NCc2ccco2)nc2cc(S(N)(=O)=O)ccc21`?
PostGolgi ctrl: 10; CYP2C19 inhib: 56*; CYP2C9 inh: 68*; PostGolgi yeast: 8; CYP2C9 act: 0.3; CYP2C19 act: 0.4

What do the screens show for `COc1ccc(CN2CCC(C(=O)N3CCN(c4ccccc4F)CC3)CC2)cc1OC`?
PostGolgi ctrl: 3; PostGolgi yeast: -5

Results for CCOC(=O)C(CCCCOc1ccc([N+](=O)[O-])cc1)C(=O)OCC ?
PostGolgi ctrl: 8; CYP2C19 inhib: 12; CYP2C9 inh: 30; PostGolgi yeast: -3; CYP2C9 act: 0.7; CYP2C19 act: 0.9

What do the screens show for `CCOC(=O)C(Sc1nnc2c3ccccc3n(CC)c2n1)C(=O)OCC`?
PostGolgi ctrl: 10; CYP2C19 inhib: 32; CYP2C9 inh: 36; PostGolgi yeast: -2; CYP2C9 act: 0.6; CYP2C19 act: 0.7

How did Cn1c(=O)c2c(nc(N3CCc4ccccc4C3)n2Cc2ccccc2F)n(C)c1=O do in these assays?
PostGolgi ctrl: 47*; PostGolgi yeast: 9

What do the screens show for `COc1ccc(C2=Nn3c(nnc3-c3ccncc3)SC2)cc1`?
PostGolgi ctrl: 23; CYP2C19 inhib: 34; CYP2C9 inh: 56*; PostGolgi yeast: 1; CYP2C9 act: 0.4; CYP2C19 act: 0.7
